Plk1 PBD FP – inhibitors of human Plk1 polo box domain binding; Plk1 PBD phosphopeptide binding, fluorescence polarization; inhibition, %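 (tested at about 20 µM)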; P53350; 97,000 compounds, 0.13% hits; in the data active = inhibition above about 34%, passing the limit was not always enough
LYP inh 2 – LYP (human) phosphatase inhibition; recombinant LYP catalytic domain, DiFMUP fluorescence; inhibition, % at 2 µM; 96,000 compounds, 0.21% hits; AID 640;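 active = inhibition at 2 µM at or above a set limit, the screen mean plus 3 SD, cut at about 24% in these data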;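 note: 0% = DMSO with enzyme and 100% = enzyme fully blocked by orthovanadate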
Target sequence (Q9Y2R2 whole entry, looked up, the tested form may be a part): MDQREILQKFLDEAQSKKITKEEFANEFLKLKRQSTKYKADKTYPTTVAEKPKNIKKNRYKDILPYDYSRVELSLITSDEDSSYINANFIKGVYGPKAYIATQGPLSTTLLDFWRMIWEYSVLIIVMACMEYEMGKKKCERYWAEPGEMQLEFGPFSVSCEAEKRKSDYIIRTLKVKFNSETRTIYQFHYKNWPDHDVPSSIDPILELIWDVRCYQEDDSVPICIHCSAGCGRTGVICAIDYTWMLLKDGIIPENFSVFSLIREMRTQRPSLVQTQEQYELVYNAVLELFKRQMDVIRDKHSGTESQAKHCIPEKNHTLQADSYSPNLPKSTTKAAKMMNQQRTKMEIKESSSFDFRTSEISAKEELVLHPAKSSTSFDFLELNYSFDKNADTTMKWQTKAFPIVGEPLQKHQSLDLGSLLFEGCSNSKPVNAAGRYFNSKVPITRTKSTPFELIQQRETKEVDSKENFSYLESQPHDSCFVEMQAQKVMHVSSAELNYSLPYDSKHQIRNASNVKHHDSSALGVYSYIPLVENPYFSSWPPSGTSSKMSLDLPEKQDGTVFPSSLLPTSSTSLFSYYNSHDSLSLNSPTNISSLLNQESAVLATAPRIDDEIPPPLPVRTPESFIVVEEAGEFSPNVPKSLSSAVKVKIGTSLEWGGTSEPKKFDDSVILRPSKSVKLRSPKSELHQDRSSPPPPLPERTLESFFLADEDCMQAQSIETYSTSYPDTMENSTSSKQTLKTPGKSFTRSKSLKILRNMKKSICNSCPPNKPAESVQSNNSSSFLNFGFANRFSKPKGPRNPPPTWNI
PTPN22 act – increases human PTPN22 phosphatase activity; recombinant LYP, DiFMUP fluorescence; 0 = plate median, 100 = signal doubled; AID 697; Q9Y2R2; activation, % at 2 µM; 96,000 compounds, 0.11% hits;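 active = activation at 2 µM above a set limit, the mean plus 5 SD, cut at about 37% in these data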
PLK1 inh – blocks human PLK1 kinase activity. recombinant PLK1 kinase, TR-FRET peptide phosphorylation. inhibition, % at 10 µM. 97,000 compounds, 0.53% hits. P53350;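 active = inhibition of 50% or more in the single-concentration screen; inactive = inhibition below 50%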;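 note: 0% = DMSO max control and 100% = H-89 dihydrochloride min control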
PLK1 inh conf – PLK1 (human) kinase inhibition, confirmed | shares compounds with PLK1 inh | recombinant PLK1 kinase, TR-FRET peptide phosphorylation | inhibition, % at 10 µM | 210 compounds, 20% hits | AID 744;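 active = inhibition at or above 50% in each of two repeat confirmation tests; inconclusive = one repeat below 50% inhibition, the other above; inactive = both repeats at or below 50% inhibition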;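 note: 0% = DMSO max control and 100% = H-89 kinase-blocked min control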
Plk1 interf – counter-screen for Plk1 inhibitors: compound assay interference; AID 756; shares compounds with PLK1 inh; Plk1 TR-FRET assay interference, compound added post-reaction; inhibition (interference), % at 10 µM; 210 tested, under 10 active;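 active = both duplicate runs show 50% or greater inhibition; inconclusive = only one duplicate run shows over 50% inhibition; inactive = both runs show under 50% inhibition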;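 note: 0% = DMSO max control and 100% = H-89 min control inhibited reaction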
* = called active by the depositor; u = inconclusive; x = not tested or not shown. Shown are actives, neighbours in structure and some others; about 0.93% of the full set was active somewhere.

SMILES	Plk1 PBD FP	LYP inh 2	PTPN22 act	PLK1 inh	PLK1 inh conf	Plk1 interf
Cn1c(=NC(=O)C2CC2)sc2cccc(F)c21	28	x	x	67*	x	x
Cc1nc(-c2cccnc2)sc1C(N)=O	-29	-1	5	76*	35	-53
COc1ccc(-c2nc(CS(=O)CC(=O)NCc3ccc4c(c3)OCO4)c(C)o2)cc1 (centres undefined)	3	-3	2	-11	x	x
CCOC(=O)N1CCN(C(=O)CS(=O)Cc2nc(-c3cccc(C)c3)oc2C)CC1 (centres undefined)	-11	x	x	75*	-8	-48
Cc1ccc(NC(=O)CSc2nnc(C)n2-c2ccccc2)cc1	15	-3	2	-14	x	x
CC1(C)C=C(c2ccc(O)cc2)CC(C)(C)N1	-23	-8	6	-7	x	x
COc1cccc(C(=O)NCc2ccc(-c3nc4ccccc4s3)cc2)c1	-14	1	2	-18	x	x
O=C(c1ccco1)N1CCN=C1SCc1ccccc1F	14	x	x	78*	-9	-59
CC(=O)N1CCc2cc(C(=O)CN3CCCN(Cc4ccc(F)cc4)C3)ccc21	19	-3	2	68*	x	x
COCCn1c(SCC(=O)Nc2sccc2C(N)=O)nc2cc(Cl)ccc2c1=O	-11	7	-4	10	x	x
[N-]=[N+]=CC(=O)c1ccnc(C(=O)C=[N+]=[N-])c1	-14	-5	1	-8	x	x
Cc1cccc(-c2nc(CS(=O)CC(=O)N3CCc4ccccc4C3)c(C)o2)c1 (centres undefined)	0	-8	7	-23	x	x
COCCNC(=O)CS(=O)Cc1nc(-c2ccc(OC)cc2)oc1C (centres undefined)	-6	x	x	71*	-3	-53
COc1cccc(-c2nc(CS(=O)CC(=O)NCc3ccc4c(c3)OCO4)c(C)o2)c1 (centres undefined)	-48	x	x	75*	-5	-57
CCOC(=O)N1CCN(c2c(N3CCc4ccccc43)c(=O)c2=O)CC1	-29	x	x	77*	-1	-51
COCCNC(=O)c1cn(C)c2ccc(S(=O)(=O)N(C)C3CCCCC3)cc2c1=O	-10	x	x	62*	x	x
c1coc(-c2nc(-c3ccco3)c(-c3ccco3)nc2-c2ccco2)c1	-14	-3	1	93*	-3	-53
Nc1nc(-c2ccco2)c(-c2ccco2)s1	-3	0	0	-7	x	x
CCCN(CC1CC1)C(=O)CSc1nnc(-c2cc(-c3cccs3)nc3ccccc23)o1	-1	9	-6	1	x	x
CCOC(=O)c1c(NC(=O)C(C)NCc2ccco2)sc2c1CCC(C)C2 (centres undefined)	5	7	-4	-6	x	x
Cn1c(CCNC(=O)c2ccccc2)nc2cc(NC(=O)c3ccco3)ccc21	-7	11	-13	-3	x	x
COc1cccc(N2C(=O)CC(N3CCC(C(N)=O)(N4CCCCC4)CC3)C2=O)c1 (centres undefined)	-8	-3	2	2	x	x
CCCC(=O)Nc1ccc2c(c1)nc(CCNC(=O)c1ccccc1)n2C	1	27*	-26	-7	x	x
C=CCNC(=S)NNC(=O)c1cccn(Cc2ccc(Cl)cc2Cl)c1=O	-12	49*	-47	-11	x	x
O=c1c2c(nc3cc(-c4ccc(F)cc4)[nH]n13)CCCC2	5	-4	2	1	x	x
SMILES	Plk1 PBD FP	LYP inh 2	PTPN22 act	PLK1 inh	PLK1 inh conf	Plk1 interf
CCCSc1nc(=O)n2cccc(C)c2n1	7	3	4	-4	x	x
Cc1cccc(NC(=S)NC(=O)/C=C/c2ccco2)n1	-24	-1	3	-3	x	x
O=C(Nc1nnc(COc2ccc(Cl)cc2)s1)c1ccc([N+](=O)[O-])cc1	5	24*	-22	-5	x	x
O=C(NCc1ccc2c(c1)OCO2)c1cccc(C(=O)NCc2ccc3c(c2)OCO3)c1	-16	-2	0	-6	x	x
CC(C)N(CCNC(=O)c1cn(C)c2ccc(S(=O)(=O)N(C)C)cc2c1=O)Cc1ccccc1	-2	x	x	59*	x	x
NC(=S)Nc1ccc(Oc2ccc(NC(N)=S)cc2)cc1	29	12	-9	-16	x	x
COc1ccccc1N1CCN(/N=C/c2c(C)nn(-c3ccccc3)c2C)CC1	5	5	1	-10	x	x
CCNC(=S)NNC(=O)c1cccn(Cc2ccc(Cl)cc2Cl)c1=O	5	60*	-59	-8	x	x
CCOC(=O)C1CCN(C(=O)CN(c2ccc(OC)cc2)S(=O)(=O)c2c(C)nn(C)c2C)CC1	14	x	x	73*	-7	-60
O=C(O)CCN1C(=O)/C(=C/c2ccc(-c3nc4ccccc4s3)o2)SC1=S	-43	24*	-22	-17	x	x
CCOC(=O)N1CCC(NC(=O)C2CCCN(Cc3nc(-c4cccc(Cl)c4)oc3C)C2)CC1 (centres undefined)	0	-6	2	22	x	x
COCCCNC(=O)c1cccn2c(=O)c3cc4ccccc4cc3nc12	-19	43*	-42	-22	x	x
CC1CCN(c2ncnc3c2cnn3-c2ccccc2)CC1	-50	x	x	75*	-4	-54
Cc1oc(-c2cccc(Cl)c2)nc1CN1CCC(C(=O)NCCCN2CCCC2=O)CC1	-23	-38	34	-6	x	x
COc1ccc(Br)cc1C1NC(=O)NC(C)=C1C(=O)N(C)C (centres undefined)	11	1	-1	-9	x	x
COc1ccc(OCc2nnc3n2N=C(c2ccc(C)cc2)CS3)cc1	-40	x	x	72*	-4	-53
C=CCNc1nc(N)c(C(=O)c2ccc3c(c2)OCO3)s1	12	9	-10	75*	74*	-45
CCn1nccc1C(=O)Nc1ccc(Cl)cn1	-12	-6	8	-9	x	x
CC(=O)N1CCN(c2ccc(NCc3ccc(C)s3)cc2)CC1	-9	x	x	77*	-1	-59
CCC(=O)Nc1ccc(S(=O)(=O)Nc2cccc(C)c2)cc1OC	-8	4	-6	-10	x	x
CN1CCN(CCCNC(=O)c2cn(C)c3ccc(S(=O)(=O)N(C)C)cc3c2=O)CC1	-7	2	-4	-13	x	x
CCOC(=O)C1=C(CSc2nc3c(cc2C#N)CN(C)CC3)OC(N)=C(C#N)C1c1ccc(Cl)cc1 (centres undefined)	-23	9	-9	116*	1	-54
Cc1ccc(-c2nc(CS(=O)CC(=O)NCCN3CCOCC3)c(C)o2)cc1 (centres undefined)	-16	x	x	59*	x	x
Clc1ccccc1-c1ccc(CN2CCN(c3ccccc3)CC2)o1	6	-4	6	4	x	x
COc1ccccc1-n1c(=O)oc2ccc(Cl)cc2c1=O	-9	-10	9	-10	x	x
SMILES	Plk1 PBD FP	LYP inh 2	PTPN22 act	PLK1 inh	PLK1 inh conf	Plk1 interf
O=C(NCC1CCCO1)C1CCN(S(=O)(=O)c2cccc3nonc23)CC1 (centres undefined)	2	4	-1	2	x	x
COc1ccccc1-n1cnc2cc(NCc3ccccn3)ccc21	-15	16	-14	-12	x	x
Cc1ccc2c(c1)c(C)c(C)n2CC(O)CN1CCCCC1C (centres undefined)	8	x	x	70*	-11	-52
CC(C)(C)C(=O)C(Oc1cccc2nonc12)n1cncn1 (centres undefined)	13	-4	2	-10	x	x
Cc1ccnc(NC(=O)CCc2c(C)nc3ncnn3c2C)c1	-21	-6	4	-7	x	x
O=C(CCCOc1ccc(Cl)cc1Cl)Nc1ccncc1	-5	5	-5	54*	x	x
O=C(CC1(O)C(=O)Nc2ccccc21)c1cccnc1 (centres undefined)	-10	2	-2	-3	x	x

Screens (PubChem)
